We go through 13 compounds from PubChem BioAssay (Tox21).

Assay [1] can be described thus: qHTS assay for small molecules that induce genotoxicity in human embryonic kidney cells expressing luciferase-tagged ATAD5 - cell viability (AID 651634; calls by dose curve; note: nearly all actives have a fitted effect of over 25% in size; note: potency is the fitted concentration of half-maximal effect). The gist of the method: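 Live-cell protease activity (CellTiter-Fluor, fluorescence) indicates viability. HEK293T cells with luciferase-tagged ATAD5; 15.5 hr compound treatment at 37C.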
In general terms: In qHTS, concentration-response curves come from the screen itself.

Assay [2] can be described thus: qHTS assay for small molecule disruptors of the mitochondrial membrane potential - cell viability (AID 720634; calls by dose curve;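 note: human HepG2 liver cancer cells; series mostly up to about 83 µM; nearly all actives have a fitted effect of over 20% in size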). In outline: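 Human hepatoma HepG2 cells were treated for 1 hr with test chemicals, then given m-MPI dye and CellTiter-Glo. Cell viability reflects luminescence proportional to cellular ATP.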
Assay [3] in a line: qHTS assay to test for compound auto fluorescence at 535 nm (green) in HepG2 cells (AID 720675). Note: potency is the fitted concentration of half-maximal effect.
Assay [4] in a line: qHTS assay to test for compound auto fluorescence at 535 nm (green) in HEK293 cells (AID 720680). Note: potency is the fitted concentration of half-maximal effect.
Assay [5] can be described thus: qHTS assay to test for compound auto fluorescence at 460 nm (blue) in HEK293 cell free culture (AID 720681). The gist of the method:
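Test compounds were pinned into cell-free culture medium (DMEM with 10% FBS) and fluorescence was read directly at Ex/Em 405/460 nm. Signals were expressed as fluorescence equivalents of triamterene, with DMSO vehicle as control.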

Assay [6] is described as follows: qHTS assay to test for compound auto fluorescence at 535 nm (green) in HEK293 cell free culture (AID 720682). Note: potency is the fitted concentration of half-maximal effect. The gist of the method:
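Measurement is a direct plate read of green fluorescence (485 nm in, 535 nm out) after compound addition to serum-supplemented DMEM lacking cells, with fluorescein used to express intensities.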

Assay [7] in a line: qHTS assay to test for compound auto fluorescence at 460 nm (blue) in HepG2 cell free culture (AID 720685). The gist of the method:
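Compound (23 nL) or DMSO pinned into cell-free MEM with 10% FBS; blue fluorescence read at 405/460 nm excitation/emission, expressed as auto-fluorescence equivalency to triamterene.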

Assay [8] in a line: qHTS assay for identifying genotoxic compounds that show differential cytotoxicity against isogenic chicken DT40 cell lines with known DNA damage response pathways - Rad54/Ku70 mutant cell line (AID 743015). Note: nearly all actives have a fitted effect of over 60% in size. Note: potency is the fitted concentration of half-maximal effect.
Assay [9] in a line: qHTS assay to identify small molecule antagonists of the androgen receptor (AR) signaling pathway using the MDA cell line - cell viability counter screen (AID 743041; note: nearly all actives have a fitted effect of over 45% in size). In outline:
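MDA-kb2 AR-luc human breast carcinoma cells (MMTV-luciferase, AR/GR responsive) were treated with compounds plus R1881 agonist for 16 h at 37 °C. Viability was read as CellTiter-Fluor fluorescence in the same wells as the reporter assay.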

The next assay has as its target Aromatase (Homo sapiens) (UniProt P11511). The assay can be described thus: qHTS assay to identify aromatase inhibitors (AID 743083). Note: series mostly up to about 70 µM; nearly all actives have a fitted effect of over 55% in size.
A short description of assay [10]: qHTS assay to identify aromatase inhibitors - cell viability counter screen (AID 743084).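 Note: cells stimulated with testosterone during compound exposure; nearly all actives have a fitted effect of over 55% in size.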
For assay [11], the target named is Aryl hydrocarbon receptor (Homo sapiens) (UniProt P35869). In words: qHTS assay to identify small molecule that activate the aryl hydrocarbon receptor (AhR) signaling pathway (AID 743085). Note: nearly all actives have a fitted effect of over 15% in size. Note: potency is the fitted concentration of half-maximal effect. The gist of the method:
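24 h compound exposure, 37C, HepG2-derived HG2L7.5c1 cells with DRE-responsive luciferase. Readouts: fluorescence viability, then luminescence at room temperature after 30 min.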

The nature of assay [12]: qHTS assay to identify small molecule that activate the aryl hydrocarbon receptor (AhR) signaling pathway - cell viability counter screen (AID 743086).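 Note: HepG2 liver cells carrying the AhR DRE luciferase reporter; series mostly up to about 70 µM; nearly all actives have a fitted effect of over 45% in size.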 In outline: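 HepG2-AhR-luc (HG2L7.5c1) cells, 4000/well, were preincubated 5 h at 37C, exposed to compound in qHTS format for 24 hr at 37C, then given CellTiter-Fluor for 30 min; viability was read as fluorescence in the reporter wells.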

Assay [13] in a line: qHTS assay to identify small molecule phospholipidosis (PLD) inducers (AID 1259344; active = well fitted curve in the direction sought with a large enough effect; an effect the other way counts as inactive or inconclusive). In outline: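 HepG2 cells on collagen I, attached 4 h at 37 C, were co-treated with compound and LipidTOX Red dye for 24 h at 37 C, then fixed with paraformaldehyde plus Hoechst 33342 and imaged by high-content microscopy for phospholipid accumulation.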
Assay [14] can be described thus: qHTS assay for small molecules that induce genotoxicity in human embryonic kidney cells expressing luciferase-tagged ATAD5 (AID 651632). Note: nearly all actives have a fitted effect of over 15% in size. In outline: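 Genotoxicity read-out via ATAD5-luciferase: HEK293T cells, 16 hr compound incubation at 37C, Amplite detection.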
The nature of assay [15]: qHTS assay to test for compound auto fluorescence at 590 nm (red) in HEK293 cell free culture (AID 720683). In outline: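 Tox21 10K library compounds were pinned into cell-free DMEM with 10% FBS and fluorescence was read at excitation 540 nm. Activity is expressed as Rose Bengal sodium equivalency.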
The nature of assay [16]: qHTS assay to test for compound auto fluorescence at 590 nm (red) in HepG2 cell free culture (AID 720684). The gist of the method:
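Red fluorescence (540 nm excitation, 590 nm emission) was measured after compound transfer into cell-free MEM supplemented with 10% FBS. Values are equivalencies against Rose Bengal sodium.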

The nature of assay [17]: qHTS assay to identify small molecule antagonists of the thyroid receptor (TR) signaling pathway (AID 743065). Note: nearly all actives have a fitted effect of over 55% in size. Note: potency is the fitted concentration of half-maximal effect. In outline: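 GH3.TRE-Luc rat pituitary cells carrying two TR response elements driving luciferase were plated for 4 h, given compound plus 1 nM T3 (final), and incubated 23.5 h at 37 C. ONE-Glo luminescence measured reporter inhibition; CellTiter-Fluor fluorescence tracked cytotoxicity.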

A short description of assay [18]: qHTS assay to identify small molecule antagonists of the estrogen receptor alpha (ER-alpha) signaling pathway using the BG1 cell line - cell viability counter screen (AID 743081).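 Note: compound given together with 17beta-estradiol as the ER stimulus; series mostly up to about 70 µM; nearly all actives have a fitted effect of over 45% in size.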

Inconclusive results are not listed. Activity calls are given as the source filed them. Unless noted, calls come from the whole dose curve; as a rule, active = well fitted curve in the direction sought with a large enough effect in the repeat runs; inconclusive = weak or mixed curves; inactive = no such curve, though single readings can be large; an effect the other way counts as inactive or inconclusive.
Tags give direction and shape of the fitted curve or compound fluorescence and quenching.

Chain of Aryl hydrocarbon receptor (Homo sapiens) (P35869 whole entry, looked up): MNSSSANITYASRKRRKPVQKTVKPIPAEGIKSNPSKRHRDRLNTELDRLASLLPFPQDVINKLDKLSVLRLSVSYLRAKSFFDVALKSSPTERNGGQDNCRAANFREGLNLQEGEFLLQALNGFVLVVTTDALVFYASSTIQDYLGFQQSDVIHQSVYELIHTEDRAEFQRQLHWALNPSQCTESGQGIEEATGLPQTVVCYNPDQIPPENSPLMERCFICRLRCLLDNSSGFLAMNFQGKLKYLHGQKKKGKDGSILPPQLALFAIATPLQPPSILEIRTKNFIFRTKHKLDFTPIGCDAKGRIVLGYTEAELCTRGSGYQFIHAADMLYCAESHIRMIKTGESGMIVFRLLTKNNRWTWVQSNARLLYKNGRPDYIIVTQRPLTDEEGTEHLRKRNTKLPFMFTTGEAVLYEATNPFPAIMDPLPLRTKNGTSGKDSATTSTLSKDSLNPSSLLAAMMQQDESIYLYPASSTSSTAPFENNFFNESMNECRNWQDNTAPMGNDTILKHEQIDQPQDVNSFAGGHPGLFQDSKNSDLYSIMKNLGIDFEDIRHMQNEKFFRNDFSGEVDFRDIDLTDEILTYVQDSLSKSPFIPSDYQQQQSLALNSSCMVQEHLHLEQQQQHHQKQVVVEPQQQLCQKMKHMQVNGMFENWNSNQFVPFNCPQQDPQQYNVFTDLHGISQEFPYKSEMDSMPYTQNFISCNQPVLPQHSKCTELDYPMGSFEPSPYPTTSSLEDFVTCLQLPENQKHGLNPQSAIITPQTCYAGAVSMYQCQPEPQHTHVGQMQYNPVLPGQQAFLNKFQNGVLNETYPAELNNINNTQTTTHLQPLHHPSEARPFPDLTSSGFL
Chain of Aromatase (Homo sapiens) (P11511 whole entry, looked up): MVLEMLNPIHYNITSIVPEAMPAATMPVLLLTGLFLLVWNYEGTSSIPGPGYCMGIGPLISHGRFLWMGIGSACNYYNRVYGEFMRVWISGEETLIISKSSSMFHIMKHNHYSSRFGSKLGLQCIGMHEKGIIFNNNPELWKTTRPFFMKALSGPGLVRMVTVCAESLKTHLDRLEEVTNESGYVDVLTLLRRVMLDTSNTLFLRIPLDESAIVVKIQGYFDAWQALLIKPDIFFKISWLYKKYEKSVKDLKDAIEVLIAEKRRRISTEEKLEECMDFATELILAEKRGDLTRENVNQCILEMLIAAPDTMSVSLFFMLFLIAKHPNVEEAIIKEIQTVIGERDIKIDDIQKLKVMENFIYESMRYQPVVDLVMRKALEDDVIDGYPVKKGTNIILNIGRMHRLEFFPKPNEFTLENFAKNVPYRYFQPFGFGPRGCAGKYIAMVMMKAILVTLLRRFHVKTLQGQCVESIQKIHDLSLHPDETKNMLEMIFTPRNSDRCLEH

Turning to `O=C1OC2(c3cc(Br)c(O)cc3Oc3c2cc(Br)c(O)[c]3[Hg])c2ccccc21` (stereo not given), the Potency result (in [1]; in [2]; in assay [5]; in assay [7]; in assay [9]; with Aromatase (Homo sapiens)) was “inactive” each time. The Potency entry in assay [10], in assay [11], in [12] and in assay [13] was “inactive” each time. For the same compound, the Potency in [3] was 10 µM (active); in assay [4], 10 µM [fluorescent] (active); in [6], 10 µM [fluorescent] (active); in assay [8], 10.1 µM (active).

As to `CN1C(=O)CC(=O)N(c2ccccc2)c2cc(Cl)ccc21`, the Potency entry in assay [14], in assay [1], in assay [2], in [3], in [4] and in assay [5] was “inactive” throughout. For the same compound, the Potency result in [6], in assay [7], in assay [8], in assay [9], in assay [17] and in [18] was “inactive” throughout. Further, the Potency result (with Aromatase (Homo sapiens); in [10]; in assay [11]; in assay [12]; in [13]) was “inactive” each time. Also, the result in assay [15] and in [16] was inactive.

With `C[C@@H](Cc1ccccc1)N(C)C`, the Potency entry in [14], in assay [1], in assay [2], in [3], in assay [4] and in [5] was “inactive” in each case. Besides, the Potency entry in assay [6], in assay [7], in assay [8], in assay [9], in [17] and in [18] was “inactive” in each case. For the same compound, the Potency result (in the assay with Aromatase (Homo sapiens); in [10]; in [11]; in assay [12]; in assay [13]) was “inactive” throughout. The result in assay [15] and in assay [16] was inactive.

In the case of `CC(=O)[C@H]1CC[C@H]2[C@@H]3CC[C@@H]4C[C@H](O)CC[C@]4(C)[C@H]3CC[C@]12C`, the Potency entry in [14], in [1], in assay [2], in assay [3], in assay [4] and in assay [5] was “inactive” each time. Further, the Potency result (in [6]; in assay [7]; in [8]; in assay [9]; in [18]; with Aromatase (Homo sapiens)) was “inactive” in each case. Further, the Potency entry in [10], in [11], in assay [12] and in [13] was “inactive” each time. For the same compound, the compound was called inactive in assay [15] and in assay [16]. Besides, the Potency in assay [17] is 13.3 µM (active).

In the case of `O=C(OCCN1CCCCC1)C(O)(c1ccccc1)c1ccccc1`, the Potency entry in [14], in assay [1], in assay [2], in [3], in assay [4] and in [5] was “inactive” throughout. The Potency result in [6], in assay [7], in [8], in assay [9], in [17] and in assay [18] was “inactive” each time. In addition, the Potency result (with Aromatase (Homo sapiens); in [10]; in assay [11]; in assay [12]; in assay [13]) was “inactive” each time. The compound was classed as inactive in assay [15] and in assay [16].

Take `CN1CCCC(=C(c2cccs2)c2cccs2)C1`: the Potency entry in [14], in assay [1], in [2], in assay [3], in assay [4] and in assay [5] was “inactive” throughout. In addition, the Potency entry (in assay [6]; in [7]; in assay [9]; in [17]; in [18]; with Aromatase (Homo sapiens)) was “inactive” each time. In addition, the Potency result in assay [10], in [11], in assay [12] and in [13] was “inactive” each time. Further, the compound was classed as inactive in [15] and in assay [16].

Turning to `COc1ccc2c3c1O[C@H]1[C@@H](O)C=C[C@H]4[C@@H](C2)NCC[C@@]341`, the Potency entry in assay [14], in [1], in [2], in [3], in [4] and in assay [5] was “inactive” in each case. Further, the Potency entry in assay [6], in assay [7], in assay [8], in assay [9], in assay [17] and in assay [18] was “inactive” each time. Besides, the Potency result (with Aromatase (Homo sapiens); in assay [10]; in assay [11]; in assay [12]; in assay [13]) was “inactive” in each case. For the same compound, the result in [15] and in assay [16] was inactive.

Turning to `CCCCCc1cc(O)c2c(c1)OC(C)(C)[C@@H]1CCC(C)=C[C@@H]21`, the Potency entry in [14], in assay [1], in assay [3], in assay [4], in assay [5] and in assay [6] was “inactive” each time. The Potency result in [7], in assay [9], in assay [18], in assay [10], in assay [12] and in assay [13] was “inactive” each time. The call in assay [15] and in [16] was inactive. The Potency in [8] was 10.6 µM (active); in assay [17], 16.8 µM (active); in assay [11] it was 9.44 µM (active).

As for `C/C(=C\c1csc(C)n1)[C@@H]1C[C@@H]2O[C@]2(C)CCC[C@H](C)[C@H](O)[C@@H](C)C(=O)C(C)(C)[C@@H](O)CC(=O)O1`, the Potency entry in assay [14], in [2], in [3], in assay [4], in assay [5] and in assay [6] was “inactive” in each case. Moreover, the Potency result (in assay [7]; in assay [9]; in [18]; in the assay with Aromatase (Homo sapiens); in [10]; in assay [11]) was “inactive” throughout. For the same compound, the Potency result in assay [12] and in assay [13] was “inactive” throughout. Further, the outcome in assay [15] and in [16] was inactive. In addition, the Potency in [8] was 0.0038 µM (active); in assay [17] it was 0.0106 µM (active).

For `COC(=O)[C@@H]1[C@H]2CC[C@@H](C[C@H]1OC(=O)c1ccccc1)N2C`, the Potency entry in [14], in assay [1], in [2], in [3], in [4] and in assay [5] was “inactive” each time. Also, the Potency result in assay [6], in [7], in assay [8], in [9], in [17] and in assay [18] was “inactive” in each case. Further, the Potency result (with Aromatase (Homo sapiens); in [10]; in assay [11]; in assay [12]; in assay [13]) was “inactive” in each case. Also, the outcome in assay [15] and in [16] was inactive.

`C[C@]12CC[C@H](O)C[C@H]1CC[C@@H]1[C@@H]2CC[C@]2(C)[C@@H](c3ccc(=O)oc3)C[C@H]3O[C@]132`: the Potency result in [14], in assay [2], in assay [3], in assay [4], in assay [5] and in assay [6] was “inactive” in each case. For the same compound, the Potency result (in assay [7]; in assay [18]; with Aromatase (Homo sapiens); in assay [10]; in assay [11]; in assay [12]) was “inactive” in each case. Further, the Potency entry in [13] is “inactive”. The values for the Potency in assay [1] and in assay [8] were 2.11 µM (active) and 13.3 µM (active), respectively. Besides, the compound was called inactive in [15] and in [16].

For the compound `O=C(NC(=O)c1c(F)cccc1F)Nc1ccc(Cl)c(Oc2ncc(C(F)(F)F)cc2Cl)c1`, the Potency entry in assay [14], in [1], in assay [2], in [3], in assay [4] and in assay [5] was “inactive” in each case. Moreover, the Potency result (in assay [6]; in [7]; in assay [9]; in [17]; in assay [18]; in the assay with Aromatase (Homo sapiens)) was “inactive” each time. In addition, the Potency result in [10], in [11], in [12] and in assay [13] was “inactive” each time. The compound was called inactive in assay [15] and in assay [16].

Turning to `Oc1ccc2c3c1O[C@H]1[C@@H](O)CC[C@@]4(O)[C@@H](C2)N(CC2CCC2)CC[C@]314`, the Potency entry in [14], in assay [1], in assay [2], in assay [3], in [4] and in assay [5] was “inactive” each time. In addition, the Potency entry in assay [6], in assay [7], in assay [8], in assay [9], in assay [17] and in assay [18] was “inactive” each time. The Potency entry (with Aromatase (Homo sapiens); in assay [10]; in assay [11]; in assay [12]; in assay [13]) was “inactive” each time. For the same compound, the compound was classed as inactive in assay [15] and in [16].
